We go through 34 compounds from ChEMBL document CHEMBL3433997, “St. Jude Leishmania screening dataset” (2016).

Where “and” joins values, the source holds several entries; their conditions need not be identical. Equal values may be shown once.

Holding throughout (format): functional
In assay [1] the target is Solute carrier family 2, facilitated glucose transporter member 1 (Homo sapiens) (UniProt P11166). Kind of assay: ST_JUDE_LEISH: Cytotoxicity at 2uM final concentration against transgenic Leishmania Mexicana promastigotes LmGLUT1 that are glucose transport deficient and complemented with the human glucose transporter GLUT1. Activity is measured by DNA content using SYBR green in vitro.
Chain of Solute carrier family 2, facilitated glucose transporter member 1 (Homo sapiens) (P11166 whole entry): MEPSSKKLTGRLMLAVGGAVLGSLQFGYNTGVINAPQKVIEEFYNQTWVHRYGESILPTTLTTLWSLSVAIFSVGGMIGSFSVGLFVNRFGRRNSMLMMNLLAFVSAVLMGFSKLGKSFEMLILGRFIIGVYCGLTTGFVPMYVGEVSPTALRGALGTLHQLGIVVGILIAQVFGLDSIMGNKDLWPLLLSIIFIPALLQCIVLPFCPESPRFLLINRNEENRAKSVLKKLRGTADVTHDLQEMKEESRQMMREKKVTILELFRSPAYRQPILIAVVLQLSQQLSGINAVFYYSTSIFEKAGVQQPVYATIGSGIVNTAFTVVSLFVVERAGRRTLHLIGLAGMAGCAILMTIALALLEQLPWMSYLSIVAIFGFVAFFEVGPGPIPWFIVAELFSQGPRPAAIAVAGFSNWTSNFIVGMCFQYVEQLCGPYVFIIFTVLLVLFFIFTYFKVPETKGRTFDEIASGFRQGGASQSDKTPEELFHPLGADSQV

Assay [2] concerns the target Hexose transporter 1 (Plasmodium falciparum) (UniProt O97467). Kind of assay: ST_JUDE_LEISH: Cytotoxicity at 2uM final concentration against transgenic Leishmania Mexicana promastigotes LmPfHT that are glucose transport deficient and complemented with the Plasmodium falciparum hexose transporter. Activity is measured by DNA content using SYBR green in vitro.
Assay [3] addresses Glucose transporter (Leishmania mexicana) (UniProt O61059). The assay is described as follows: ST_JUDE_LEISH: Cytotoxicity at 2uM final concentration against transgenic Leishmania Mexicana promastigotes LmGT2 that are glucose transport deficient and complemented with the L. Mexicana glucose transporter 2. Activity is measured by DNA content using SYBR green in vitro.

As to `N#Cc1c(Cl)cccc1Oc1ccc(S(=O)(=O)N2CCC(CN3CCC(c4c[nH]c5ccccc45)CC3)CC2)cc1`, the inhibition in assay [1] is 1.64%; in assay [2], -0.14%; in assay [3] it was -0.73%.
Consider `Cc1c(C)c2c(c(C)c1O)CC[C@@](C)(C(=O)N1CCC(CN3CCC(c4c[nH]c5ccccc45)CC3)CC1)O2`, for which the inhibition in assay [1] is -0.93%; in assay [2], -1.76%; in assay [3] it was -3.6%.
Turning to `O=C(/C=C/c1ccc(Cl)c(Cl)c1)N1CCC(CN2CCC(c3c[nH]c4ccc(NS(=O)(=O)c5cccs5)cc34)CC2)CC1`, the inhibition was 6.53% in assay [1], 5.86% in assay [2] and 5.21% in assay [3].
Take `COc1cc(C=CC(=O)N2CCC(CN3CCC(c4c[nH]c5ccccc45)CC3)CC2)ccc1O`: the inhibition was found to be 8.46% in assay [1], 6.19% in assay [2] and 6.97% in assay [3].
Take `Cc1ccc(C)c(C=CC(=O)NC2CCC(CN3CCC(c4c[nH]c5ccccc45)CC3)CC2)c1` (configuration not stated): the inhibition was 1.09% and 15% in assay [1]; 1.99% and 11.5% in assay [2]; 1.04% and 10.2% in assay [3].
For the compound `CCCCC/C=C/C(=O)NC1CCC(CN2CCC(c3c[nH]c4ccccc34)CC2)CC1` (configuration not stated), the values for the inhibition in assay [1], in assay [2] and in assay [3] were 2.84%, 2.43% and 4.05%, respectively.
`Cc1[nH]c2ccc(O)cc2c1C1CCN(CC2CCN(C(=O)/C=C/c3ccc(Cl)c(Cl)c3)CC2)CC1`: the inhibition was 0.92% in assay [1], 0.19% in assay [2] and -0.96% in assay [3].
For `COc1ccc(C(=O)C2CC2CN2CC=C(c3c(C)[nH]c4ccccc34)CC2)cc1` (configuration not stated), the inhibition in assay [1] is -1.12%; in assay [2], 2.52%; in assay [3] it was 3.3%.
In the case of `COc1cc(NCCCNC(=O)c2cn(Cc3ccccc3)c3ccccc23)nc2ccccc12`, the inhibition in assay [1] is -0.26%; in assay [2], -0.48%; in assay [3], -1.02%.
Consider `CCC1=C[C@@H]2CN(C1)Cc1c([nH]c3ccccc13)[C@@](C(=O)OC)(c1cc3c(cc1OC)N(C)[C@H]1[C@@](O)(C(=O)OC)[C@H](O)[C@]4(CC)C=CCN5CC[C@]31[C@@H]54)C2`, for which the inhibition in assay [1] is 2.2%; in assay [2], 4.15%; in assay [3], 2.69%.
For `Cc1cccc(C(=O)Nc2ccnc(N(C)C3CCN(CC(C)C)CC3)c2)c1`, the values for the inhibition in assay [1], in assay [2] and in assay [3] were -0.27%, 0.85% and 0%, respectively.
In the case of `CC(C)CN1CCC(N(C)c2cc(NC(=O)c3cccc(F)c3)ccn2)CC1`, the inhibition was -1.6% in assay [1], 0.49% in assay [2] and 0.5% in assay [3].
Consider `O=C(NC1CCC(CN2CCC(c3c[nH]c4ccccc34)CC2)CC1)c1cc(-c2ccccc2Cl)oc1C(F)(F)F` (configuration not stated), for which the inhibition was 0.8% in assay [1], 1.05% in assay [2] and 0.55% in assay [3].
With `O=C(NC1CCN(CC2(c3ccc(Cl)cc3)CCC2)CC1)c1cc[nH]n1`, the figures for the inhibition in assay [1], in assay [2] and in assay [3] were 1.71%, -0.69% and -1.02%, respectively.
Consider `CCCCOC(C(=O)OCC1CCCN1C)(c1ccccc1)c1ccccc1` (configuration not stated), for which the inhibition in assay [1] was -0.11%; in assay [2], 1.91%; in assay [3] it was 2.05%.
In the case of `CC(=O)C1(c2ccccc2)CCN(CCC2(c3ccc(Cl)c(Cl)c3)CN(C(=O)Nc3cccc(C(F)(F)F)c3)CCO2)CC1` (configuration not stated), the inhibition in assay [1] was 7.51%; in assay [2], 4.19%; in assay [3] it was 3.14%.
On the same counts, the results for `CC(Cc1ccc(CSC(C)C)cc1)NCC(O)c1cccc(Cl)c1` (configuration not stated) are 3.54%, 3.54% and 3.37%.
Consider `Cc1[nH]c2cc(Cl)ccc2c1C1=CCN(CCN2CCOc3c(Br)cccc3C2=O)CC1`, for which the inhibition came out at 5.36% in assay [1], 5.27% in assay [2] and 6.71% in assay [3].
On to `CN1CC=C(c2c[nH]c3ccc(Sc4ccccc4)cc23)CC1`, for which the figures for the inhibition in assay [1], in assay [2] and in assay [3] were 1.74%, 2.9% and 3.42%, respectively.
As for `Cc1ccc(/C=C/C(=O)NC2CCC(CN3CCC(c4c[nH]c5ccccc45)CC3)CC2)cc1` (configuration not stated), the inhibition in assay [1] was 0.19% and 4.55%; in assay [2] it was 1.12% and 3.15%; in assay [3], 2.44% and 0.47%.
With `Oc1ccc(CN2CCN(CCOC(c3ccccc3)c3ccccc3)CC2)cc1Cl`, the inhibition was 0.53% in assay [1], 3.98% in assay [2] and -1.69% in assay [3].
Regarding `CS(=O)(=O)Nc1ccc2[nH]cc(C3CC4CCC(C3)N4CC3CCC(NC(=O)/C=C/c4ccc(Cl)c(Cl)c4)CC3)c2c1` (configuration not stated), the inhibition worked out at 5.91% in assay [1], 5.37% in assay [2] and 5.09% in assay [3].
Turning to `CCCCCc1cc(O)c2c(c1)OC(C)(C)CC2C1=CCN(Cc2cnc3ccccc3c2)CC1` (configuration not stated), the inhibition in assay [1] worked out at 1.53%; in assay [2], 1.25%; in assay [3], 0.64%.
As for `CCC1(C)N=C(N)N=C(N)N1c1ccc(Cl)cc1` (configuration not stated), the inhibition is 3.87% in assay [1], -0.9% in assay [2] and 2.79% in assay [3].
For `CN(c1ccnc(Nc2ccc(CS(C)(=O)=O)cc2)n1)C1CCN(Cc2ccccc2)CC1` the same measures were 2.04%, 2.62% and 1.21%.
Regarding `Cc1cc(-c2ncc[nH]2)ccc1-c1ccc(C(=O)N2CCc3cc4c(cc32)C2(CCN(C)CC2)CO4)cc1`, the results for the inhibition in assay [1], in assay [2] and in assay [3] were -2.79%, 1.74% and -0.2%, respectively.
On to `CC1(C)N=C(N)N=C(N)N1c1ccc([N+](=O)[O-])cc1`, for which the inhibition in assay [1] is 9.35%; in assay [2] it was 8.47%; in assay [3], 7.22%.
Regarding `Cc1ccc2c(C3=CCN(CCCCC4(C)C(=O)Nc5c(F)cccc54)CC3)c(C)[nH]c2c1` (configuration not stated), the inhibition worked out at 2.71% in assay [1], 1.48% in assay [2] and 1.63% in assay [3].
Turning to `O=C(C=Cc1ccc(F)c(Br)c1)N1CCC(CN2CCC(c3c[nH]c4ccccc34)CC2)CC1`, the inhibition was determined as 17.6% in assay [1], 15.9% in assay [2] and 13.1% in assay [3].
As for `CC(C)c1ccc(C=CC(=O)NC2CCC(CN3CCC(c4c[nH]c5ccccc45)CC3)CC2)cc1` (configuration not stated), the inhibition in assay [1] stood at 2.2%; in assay [2] it was 1.4%; in assay [3], 2.47%.
For `CC[C@H]1CN2CC[C@H]1C[C@@H]2[C@H](O)c1ccnc2ccc(O)cc12` the same measures were -0.84%, -0.85% and 0.24%.
`CN(c1cc(NC(=O)c2ccc(F)cc2)ccn1)C1CCN(Cc2ccc(C#N)cc2)CC1`: the inhibition in assay [1] amounted to 2.42%; in assay [2] it was 2.29%; in assay [3] it was 4.46%.
For `COc1ccc(CC(C)NCC(O)c2cccc(Cl)c2)cc1C` (configuration not stated) the same measures were 7.48%, 5.85% and 7.3%.
On the same counts, the results for `O=C1NCN(c2ccc(O)cc2)C12CCN(CCCC(c1ccc(F)cc1)c1ccc(F)cc1)CC2` are 3.87%, 3.34% and 3.43%.

A word on the inhibition: it is the drop in the measured response relative to a control, in per cent.
